The whole screen tested about 330,000 compounds, of which about 940 (0.28%) were called active. For the sample, actives were picked, then their nearest neighbours and some compounds at random. Unmarked numbers belong to inactive results. Rule as the data show it: active = inhibition above about 12%; inactive = the rest.

The nature of this test: reduced growth of AddAB-expressing E. coli cells – absorbance, AddAB inhibitor project, primary screen (AID 435030).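 Also: 0% = vehicle wells of infected cells.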 To be noted: E. coli expressing H. pylori AddAB, at 11.9 µM, active compounds read high.
What is called inhibition is the change of the read-out against control, counted positive when it falls. Consider `C[C@H]1[C@H]2c3nc4ccccc4n3C[C@H]1ON2C1CCCCC1`, for which the inhibition is 3.89%.
The value for `COc1ccc(NC(=O)C(Br)C(C)C)cc1` (stereo unspecified) was 0.42%.
As for `O=C(NCC1CCCO1)/C(=C/c1ccc(Cl)cc1)NC(=O)c1ccccc1` (stereo unspecified), the figure is 3.87%; as for `CC(C)C[C@H]1CN=C(Nc2ccccc2)N1CC1CCCCC1`, 2.92%.
`CCc1noc(C)c1C(=O)NNC(=O)c1ccc(F)cc1`: the inhibition was -0.34%.
Regarding `O=C(NCc1ccco1)c1ccc([N+](=O)[O-])cc1Cl`, the inhibition is 0%.
The value for `COc1ccc(N2CCN(S(=O)(=O)CCNC(=O)C34CC5CC(CC(C5)C3)C4)CC2)cc1` was 3.21%; that for `COc1ccc2cc(CCl)c(Cl)nc2c1` was -0.08%; that for `CN(C)[C@@H]1C(=O)C(C(N)=O)=C(O)[C@@]2(O)C(=O)C3=C(O)c4c(O)ccc(Cl)c4[C@@H](O)[C@H]3C[C@@H]12` was 100% (active).
On to `Cc1ccc(COc2ccc(C(=O)NN)cc2)cc1`, for which the inhibition is 3%.
Turning to `CC(=O)Nc1ccc(NC(=O)CC2CCCC2)cc1`, the inhibition is 3.59%.
The value for `CC1(C)CC(N2CCN(C(c3ccccc3)c3ccccc3)CC2)=CC(=[N+]2CCCCC2)C1` was 1.52%; that for `CC1=C(C(=O)OC2CCCCC2)C(c2cccnc2)n2ncnc2N1` (stereo unspecified) was 0%; that for `O=C(O)c1cccc(NC(=S)N/N=C/c2c[nH]c3ccccc23)c1` was 3.31%.
The value for `COc1cccc(/C=N/Nc2ncc(C(F)(F)F)cc2Cl)c1O` was 12.5% (active).
As for `CCOc1cccc(/C=N/NC(=S)NCCN2CCOCC2)c1O`, the figure is -0.42%; as for `COc1cccc(OC)c1CN(C)C(=O)c1cnccc1C(F)(F)F`, 3.15%.
For the compound `Cc1cc(C)c(S(=O)(=O)N2CCCC2CNC(=O)c2ccc3c(c2)OCO3)c(C)c1` (stereo unspecified), the inhibition was 2.32%.
The value for `COc1ccccc1CNC(=O)Cn1c(=O)oc2cc(Cl)ccc21` was 4.32%; that for `O=C(NC(Cc1ccccc1)C(=O)O)/C(=C\c1ccccc1)NC(=O)c1ccco1` (stereo unspecified) was 0.08%.
The value for `NS(=O)(=O)c1cccc(NC(=O)COC(=O)c2cc([N+](=O)[O-])ccc2N2CCCC2)c1` was 0.9%; that for `O=C(CCc1ccc(S(=O)(=O)N2CCOCC2)cc1)OCC(=O)c1ccc(Br)cc1` was 3.02%.
The value for `CCOC(=O)c1ccc(NC(=O)Cn2cnc3cc(C)c(C)cc32)cc1` was 21% (active); that for `Cc1cc(C)n(-c2nnc(N3CCN(c4ccccc4)CC3)nn2)n1` was 1.11%; that for `CCOC(=O)C1=NOC(Cn2cc(C(C)=O)c(=O)[nH]c2=O)C1` (stereo unspecified) was 3.64%.
Take `O=C(c1nnc(-c2ccc(Cl)cc2)o1)C1CCCC1`: the inhibition was 0.77%.
In the case of `O=C(N=C1SC2CS(=O)(=O)CC2N1c1cc(Cl)ccc1Cl)C1CC1` (stereo unspecified), the inhibition was 1.12%.
As for `O=C(Cc1c(F)cccc1Cl)Nc1ncc([N+](=O)[O-])s1`, the figure is 5.83%.
The value for `Cc1ccc(C(=O)/C=C/Nc2ccc(S(=O)(=O)Nc3onc(C)c3C)cc2)cc1` was 12.7% (active); that for `Cc1nnc(NC2=NCCCCC2)o1` was 0.25%; that for `CC(NC(=O)COC(=O)C1CCN(S(=O)(=O)c2ccccc2C(F)(F)F)CC1)c1ccccc1` (stereo unspecified) was 0.81%.
As for `O=C(Cn1c(=O)sc2ccccc21)Nc1nc2c(s1)CCCC2`, the figure is 12.5% (active); as for `O=C(CNc1ccc(F)cc1F)NC(=O)NCc1ccco1`, -1.79%.
Regarding `O=C(CSc1ccc(-c2ccc(-n3cccn3)cc2)nn1)Nc1ccc([N+](=O)[O-])cc1`, the inhibition is 2.04%.
With `CC1(C)c2[nH]c3ccccc3c2C[C@H]2C(=O)N(N)CC(=O)N21`, the inhibition was -0.5%.
As for `COc1ccc(CCNC(=O)/C(C#N)=C2\N=C(NC(=O)c3cccs3)c3ccccc32)cc1`, the figure is 3.86%; as for `CCOC(=O)N1CCC(Nc2c(NCCCN3CCN(c4ccc(OC)cc4)CC3)c(=O)c2=O)CC1`, 2.85%.
The value for `CNC(C)C#Cc1ccc2sc3cc(OC)c(OC)cc3c(=O)c2c1` (stereo unspecified) was 3.07%; that for `CCn1cc(CN2CCN(CC(C)(C)C)C(CCO)C2)c2ccccc21` (stereo unspecified) was -1.04%; that for `CC1(C)CC(=O)c2cnc3nc4ccccc4n3c2C1` was -0.86%.
As for `COC(=O)N/N=C/c1c[n+]([O-])c2ccccc2[n+]1[O-]`, the figure is 89.8% (active); as for `CC(C)(C)CC(=O)Nc1nnc(SCC(=O)NCc2cccs2)s1`, 1.97%.
Take `CCCCNC(=O)c1cn(CC)c2cc(N3CCN(C(=O)c4ccco4)CC3)c(F)cc2c1=O`: the inhibition was 11.8%.
The value for `Cc1ccccc1OCC(=O)NNC(=O)c1cc(S(=O)(=O)N(C)C)ccc1N1CCCC1` was -1.04%.
As for `O=C(Cc1ccccc1)NNC1CC(=O)N(c2ccc(Br)cc2)C1=O` (stereo unspecified), the figure is 0.17%; as for `Cc1ccc(S(=O)(=O)N2[C@@H](c3cccc4ccccc34)C(C(=O)O)=C[C@H]2C(C)(C)C)cc1`, -0.17%; as for `CC1CCN(C(=O)Cn2cc(C(=O)c3ccco3)c3ccccc32)CC1`, 0.41%.
The value for `O=C(NCC1CCCO1)C(C(=O)c1ccccc1)n1cc(Cl)ccc1=O` (stereo unspecified) was 99.8% (active); that for `CC1CCCN(C(=O)c2ccc3c(c2)C(=O)N(CCC2=CCCCC2)C3=O)C1` (stereo unspecified) was 22.9% (active).
`CCOC(=O)c1cnc(-n2nc(C)cc2C)nc1NNc1cc(C)nc(-c2ccccc2)n1`: the inhibition was 1.33%.
Take `Cc1ccc(OCC(=O)c2cc(C)n(Cc3ccco3)c2C)c([N+](=O)[O-])n1`: the inhibition is 3.36%.
As for `Oc1c(Br)cccc1/C=N/Nc1c(F)c(F)c(F)c(F)c1F`, the figure is 5.1%; as for `Cc1ccc(C(=O)N/C(=C\c2cccs2)C(=O)NCCc2ccccn2)cc1C`, -1.59%.
As for `CCn1c(/C=C/Nc2ccccc2)[n+](CC)c2ccc(C(=O)OCC(F)(F)F)cc21`, the figure is -1.7%.
As for `Cn1nnc2cc(C(=O)NCCC3=CCCCC3)ccc21`, the figure is 0%; as for `CC(=O)Oc1ccccc1C(=O)Nc1ncc([N+](=O)[O-])s1`, 13.3% (active).
With `COc1cccc(C(=O)N2CCC(n3nccc3NC(=O)C3CCOC3)CC2)c1` (stereo unspecified), the inhibition was 0.08%.
As for `CC(=O)/C(=N\Nc1ccc(Cl)cc1Cl)Sc1cccc2cccnc12`, the figure is -1.2%.
As for `Cc1cn(C2C=CC(CO)O2)c(=O)[nH]c1=O` (stereo unspecified), the figure is 20.5% (active); as for `CCC1CO/C(=C(\C(=C(Cl)Cl)N2CCOCC2)[N+](=O)[O-])N1` (stereo unspecified), 0.26%.
As for `CCOc1ccc(OCC)c(NC(=O)C(NS(=O)(=O)c2ccc3c(c2)oc(=O)n3C)C(C)C)c1` (stereo unspecified), the figure is 0.33%; as for `Cc1ccc(-c2nnc(CN3CCN(C)CC3)o2)cc1`, -0.67%; as for `C/[N+]([O-])=C\c1ccc([N+](=O)[O-])o1`, 79% (active).
Take `Cc1c(C=O)c2ccccc2n1CC(=O)O`: the inhibition was -5.83%.
As for `O=C(C/C(=N\NC(=O)c1ccccc1Br)C(F)(F)F)c1cccs1`, the figure is 0.69%; as for `CC(C)(C)OC(=O)C1=C(CO)CS[C@@H]2[C@H](NC(=O)Cc3ccccc3)C(=O)N12`, 0.4%.
In the case of `O=C(Cn1cc(C(=O)c2cccs2)c2ccccc21)NCc1cccs1`, the inhibition is -0.41%.
The value for `COc1c(N2CCN(C(=S)Nc3ccccc3F)C(C)C2)c(F)cc2c(=O)c(C(=O)O)cn(C3CC3)c12` (stereo unspecified) was 99.7% (active); that for `O=C(NNC(=O)C1CCCC1)c1ccc(F)cc1` was -2.96%; that for `O=C(Nc1ccc(OC(F)(F)F)cc1)c1ccc2c(c1)no[n+]2[O-]` was 3.14%.
As for `O=C(Nc1ccc(Br)cn1)c1ccc([N+](=O)[O-])cc1Cl`, the figure is -0.17%; as for `COc1cc(C)c(C(C)C)cc1S(=O)(=O)n1ccnc1`, 2.64%.
The value for `O=C(COC(=O)c1ccc([N+](=O)[O-])o1)NC12CC3CC(CC(C3)C1)C2` was 2.74%; that for `S=c1[nH]nc(-c2ccc(Cl)cc2)n1CC1CCCO1` (stereo unspecified) was 0.6%.
On to `Cc1nnc(NC(=O)Cn2c(=O)sc3ccccc32)s1`, for which the inhibition was 3.04%.
On to `O=C(CSc1ccc(-c2ccccc2)nn1)NCC1CCCO1` (stereo unspecified), for which the inhibition is -1.35%.
The value for `CCOC(=O)c1ccccc1N1C(=O)C2Sc3[nH]c(=O)sc3C(/C=C/c3ccccc3)C2C1=O` (stereo unspecified) was 2.63%.
Regarding `NC(=O)NCCCC(=O)O`, the inhibition was 4.03%.
The value for `COc1ccc(CCN=C2SCC(=O)N2Cc2ccccc2)cc1OC` was 1.52%; that for `COc1ccc(Cl)cc1C(=O)OCC(=O)NCc1cccs1` was 0.75%.
As to `O=C(CCS(=O)(=O)c1ccccc1)Nc1nc2c(s1)CCCC2`, the inhibition is -2.56%.
The value for `O=C(OCC(=O)c1cccs1)c1ccc([N+](=O)[O-])o1` was 16.4% (active); that for `O=C1CCCC(O)=C1N=Nc1ccc2ncsc2c1` was 1.13%; that for `C=C1c2cccc(OC)c2O[C@H](C(=O)OCC)[C@@H]1CCCCCC` was -0.56%.
The value for `COc1ccc(C(=O)c2oc3ccc(Br)cc3c2NC(C)=O)cc1` was 100% (active); that for `Cc1ccc(Sc2ccncc2S(N)(=O)=O)cc1` was 4.14%; that for `CC(=O)NC(=S)Nc1ccc(NC(=S)NC(=O)c2ccc([N+](=O)[O-])cc2)cc1` was -0.43%.
As for `Nc1nonc1-n1nnc(C(=O)N/N=C/c2ccccc2O)c1CN1CCCC1`, the figure is 4.54%; as for `Brc1cnc(N2CCCC2)nc1N1CCCCC1`, 2.22%; as for `C=CCNC(=O)c1cc(-c2ccccc2O)on1`, 96.1% (active).
As for `CCn1cc(C(=O)NCCC(=O)NCCO)c(=O)c2cc3c(cc21)OCO3`, the inhibition is -2.55%.
As for `CC[C@H]1OC(=O)[C@H](C)[C@@H](O[C@H]2C[C@@](C)(OC)[C@@H](O)[C@H](C)O2)[C@H](C)[C@@H](O[C@@H]2O[C@H](C)C[C@H](N(C)C)[C@H]2O)[C@](C)(O)C[C@@H](C)[C@@H]2N[C@@H](COCCOC)O[C@H]([C@H]2C)[C@]1(C)O`, the figure is 41% (active).
On to `O=C(Nc1cccnc1Cl)c1cc(-c2ccccc2O)on1`, for which the inhibition is 3.57%.
`C=CC1=C(C(=O)O)N2C(=O)[C@@H](NC(=O)/C(=N\OCC(=O)O)c3csc(N)n3)[C@H]2SC1`: the inhibition was 99.5% (active).
As for `CS(=O)(=O)c1ccc(Cl)c(NC(=O)COC(=O)c2ncc(Cl)c(Cl)c2Cl)c1`, the figure is 1.36%; as for `CCCCCCn1cc(C(=O)O)c(=O)c2cc(F)c(N3CCCCC3)cc21`, -1.14%.

The record behind these values is PubChem BioAssay AID435030 (The Scripps Research Institute Molecular Screening Center, 2010).
